# Source: publication PMC7862700, “An all-to-all approach to the identification of sequence-specific readers for epigenetic DNA modifications on cytosine”
# Assays:
# Test in all cases: DAPPL (digital affinity profiling via proximity ligation, sequencing); 10 mM Tris-HCl pH 7.5, 50 mM NaCl, 1 mM DTT, 4% glycerol, room temperature, 30 min; GST-TFs on glutathione beads, 16-mer random dsDNA library, 0.1% formaldehyde crosslink after washing; high values mean tight binding
# FLI1 = target: T1, FLI1 (Homo sapiens, UniProt Q01543 1-452); conditions: protein: recombinant; tags: N-terminal GST; dsDNA, one strand shown
# T1 sequence: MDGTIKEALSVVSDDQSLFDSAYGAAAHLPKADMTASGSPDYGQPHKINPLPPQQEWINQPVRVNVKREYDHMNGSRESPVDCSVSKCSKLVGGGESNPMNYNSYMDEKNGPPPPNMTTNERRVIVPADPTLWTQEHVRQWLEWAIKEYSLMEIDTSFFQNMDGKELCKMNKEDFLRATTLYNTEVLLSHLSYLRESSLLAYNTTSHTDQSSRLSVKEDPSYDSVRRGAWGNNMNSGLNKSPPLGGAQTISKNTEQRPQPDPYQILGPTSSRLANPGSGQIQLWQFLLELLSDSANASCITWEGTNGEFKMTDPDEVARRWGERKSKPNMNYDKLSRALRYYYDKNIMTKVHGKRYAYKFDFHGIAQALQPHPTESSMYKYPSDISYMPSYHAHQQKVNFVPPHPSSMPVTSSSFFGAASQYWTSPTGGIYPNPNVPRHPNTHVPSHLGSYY
# Summary of the method: (§1)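 Sequencing on an Illumina NextSeq500 followed washing, crosslinking with 0.1% formaldehyde, proximity ligation (BsaI/T4 ligase, 1 h, 37 °C) and PCR amplification of pools that had been incubated for 30 min at room temperature with 200 nmole of a random double-stranded 16-mer DNA library in Tris/NaCl/DTT/glycerol buffer. Each pool held DNA-barcoded human transcription factors, expressed in yeast as GST fusions and captured on glutathione beads, plus a tag-only sample. Binding signal is a hexamer's read frequency for a factor divided by its frequency in the tag-only sample.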
# ELK1 = target: T2, ELK1 (Homo sapiens, UniProt P19419 1-428); conditions: protein: recombinant; tags: N-terminal GST; dsDNA, one strand shown
# T2 sequence: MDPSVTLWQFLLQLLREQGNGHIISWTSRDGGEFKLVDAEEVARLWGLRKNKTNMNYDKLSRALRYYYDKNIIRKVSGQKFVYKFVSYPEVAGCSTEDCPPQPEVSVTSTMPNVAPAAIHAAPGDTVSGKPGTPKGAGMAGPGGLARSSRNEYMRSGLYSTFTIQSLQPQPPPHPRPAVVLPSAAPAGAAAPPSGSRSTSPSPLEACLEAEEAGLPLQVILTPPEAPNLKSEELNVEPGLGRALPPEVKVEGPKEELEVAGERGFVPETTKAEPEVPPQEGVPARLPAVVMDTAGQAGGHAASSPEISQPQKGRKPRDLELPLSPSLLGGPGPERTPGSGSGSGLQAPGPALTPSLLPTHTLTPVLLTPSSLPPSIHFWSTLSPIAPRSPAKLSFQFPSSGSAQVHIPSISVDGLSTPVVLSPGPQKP
# Summary of the method: as §1
# GABPA = target: T3, GABPA (Homo sapiens, UniProt Q06546 1-454); conditions: protein: recombinant; tags: N-terminal GST; dsDNA, one strand shown
# T3 sequence: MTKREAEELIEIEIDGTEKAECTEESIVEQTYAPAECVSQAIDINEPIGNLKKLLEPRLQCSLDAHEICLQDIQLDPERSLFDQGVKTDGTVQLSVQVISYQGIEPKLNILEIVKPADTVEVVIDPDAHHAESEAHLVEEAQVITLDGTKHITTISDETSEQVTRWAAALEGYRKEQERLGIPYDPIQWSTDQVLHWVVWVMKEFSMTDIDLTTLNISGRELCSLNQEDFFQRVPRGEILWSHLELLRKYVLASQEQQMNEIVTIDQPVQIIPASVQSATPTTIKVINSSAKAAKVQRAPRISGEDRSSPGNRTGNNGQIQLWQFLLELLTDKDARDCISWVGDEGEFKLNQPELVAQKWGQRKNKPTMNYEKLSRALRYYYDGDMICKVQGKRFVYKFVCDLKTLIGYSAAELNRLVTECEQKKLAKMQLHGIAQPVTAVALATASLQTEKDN
# Summary of the method: as §1
# ERG = target: T4, ERG (Homo sapiens, UniProt P11308 1-479); conditions: protein: recombinant; tags: N-terminal GST; dsDNA, one strand shown
# T4 sequence: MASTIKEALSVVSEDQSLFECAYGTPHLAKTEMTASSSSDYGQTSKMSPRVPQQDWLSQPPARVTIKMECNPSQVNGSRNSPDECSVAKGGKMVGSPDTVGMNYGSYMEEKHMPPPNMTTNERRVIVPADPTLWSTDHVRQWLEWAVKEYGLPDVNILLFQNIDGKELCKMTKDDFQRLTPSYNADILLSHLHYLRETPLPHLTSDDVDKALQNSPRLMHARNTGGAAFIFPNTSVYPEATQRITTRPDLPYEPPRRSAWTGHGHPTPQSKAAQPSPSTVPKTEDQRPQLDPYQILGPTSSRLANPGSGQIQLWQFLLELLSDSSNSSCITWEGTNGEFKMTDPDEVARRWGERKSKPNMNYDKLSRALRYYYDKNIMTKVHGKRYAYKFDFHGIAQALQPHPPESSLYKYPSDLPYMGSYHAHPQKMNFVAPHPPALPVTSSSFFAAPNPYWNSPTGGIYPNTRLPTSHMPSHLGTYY
# Summary of the method: as §1
# ELF1 = ELF1 (Homo sapiens, UniProt P32519 1-619); conditions: protein: recombinant; tags: N-terminal GST; dsDNA, one strand shown
# Summary of the method: as §1
# EHF = target: T5, EHF (Homo sapiens, UniProt Q9NZC4 1-300); conditions: protein: recombinant; tags: N-terminal GST; dsDNA, one strand shown
# T5 sequence: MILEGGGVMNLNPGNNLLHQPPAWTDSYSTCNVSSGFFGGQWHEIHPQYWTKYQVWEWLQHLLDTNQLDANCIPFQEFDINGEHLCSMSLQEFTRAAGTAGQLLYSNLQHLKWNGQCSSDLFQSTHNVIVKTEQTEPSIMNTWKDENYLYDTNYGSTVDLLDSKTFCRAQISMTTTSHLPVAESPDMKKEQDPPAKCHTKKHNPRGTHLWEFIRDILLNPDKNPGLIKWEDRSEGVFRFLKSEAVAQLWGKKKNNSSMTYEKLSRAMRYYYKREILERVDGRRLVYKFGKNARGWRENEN
# Summary of the method: as §1
# SPI1 = SPI1 (Homo sapiens, UniProt P17947 1-270); conditions: protein: recombinant; tags: N-terminal GST; dsDNA, one strand shown
# Summary of the method: as §1
# SPIB = SPIB (Homo sapiens, UniProt Q01892 1-262); conditions: protein: recombinant; tags: N-terminal GST; dsDNA, one strand shown
# Summary of the method: as §1
# ELK3 = target: T6, ELK3 (Homo sapiens, UniProt P41970 1-407); conditions: protein: recombinant; tags: N-terminal GST; dsDNA, one strand shown
# T6 sequence: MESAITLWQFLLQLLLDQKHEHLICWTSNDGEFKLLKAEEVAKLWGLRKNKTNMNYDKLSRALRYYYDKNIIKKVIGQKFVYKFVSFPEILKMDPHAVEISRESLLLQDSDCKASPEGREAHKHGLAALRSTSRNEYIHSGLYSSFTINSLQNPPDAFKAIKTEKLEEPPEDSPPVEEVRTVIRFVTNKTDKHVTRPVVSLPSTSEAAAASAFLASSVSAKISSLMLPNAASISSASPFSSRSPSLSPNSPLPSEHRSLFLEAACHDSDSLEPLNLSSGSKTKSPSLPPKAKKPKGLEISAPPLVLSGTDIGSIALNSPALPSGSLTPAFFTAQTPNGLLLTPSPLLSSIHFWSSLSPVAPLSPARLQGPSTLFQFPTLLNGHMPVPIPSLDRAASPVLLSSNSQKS
# Summary of the method: as §1
# FEV = target: T7, FEV (Homo sapiens, UniProt Q99581 1-238); conditions: protein: recombinant; tags: N-terminal GST; dsDNA, one strand shown
# T7 sequence: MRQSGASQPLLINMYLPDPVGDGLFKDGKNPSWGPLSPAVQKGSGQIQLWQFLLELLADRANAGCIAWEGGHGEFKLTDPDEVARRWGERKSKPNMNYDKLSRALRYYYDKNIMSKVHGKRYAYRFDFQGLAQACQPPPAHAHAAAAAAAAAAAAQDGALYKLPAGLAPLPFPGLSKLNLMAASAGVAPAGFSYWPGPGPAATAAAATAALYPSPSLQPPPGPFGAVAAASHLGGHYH
# Summary of the method: as §1
# ETV5 = ETV5 (Homo sapiens, UniProt P41161 1-510); conditions: protein: recombinant; tags: N-terminal GST; dsDNA, one strand shown
# Summary of the method: as §1
# HSF1 = HSF1 (Homo sapiens, UniProt Q00613 1-529); conditions: protein: recombinant; tags: N-terminal GST; chain copies: 3; dsDNA, one strand shown
# Summary of the method: as §1
# SPIC = target: T8, SPIC (Homo sapiens, UniProt Q8N5J4 1-248); conditions: protein: recombinant; tags: N-terminal GST; dsDNA, one strand shown
# T8 sequence: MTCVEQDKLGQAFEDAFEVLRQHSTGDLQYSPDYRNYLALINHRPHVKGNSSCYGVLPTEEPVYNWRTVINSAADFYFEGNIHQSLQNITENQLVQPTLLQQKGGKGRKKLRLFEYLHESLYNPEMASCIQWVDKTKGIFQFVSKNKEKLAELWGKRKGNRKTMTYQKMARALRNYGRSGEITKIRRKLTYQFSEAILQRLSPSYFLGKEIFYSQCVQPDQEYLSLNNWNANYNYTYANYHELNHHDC
# Summary of the method: as §1
# ELF4 = ELF4 (Homo sapiens, UniProt Q99607 1-663); conditions: protein: recombinant; tags: N-terminal GST; dsDNA, one strand shown
# Summary of the method: as §1
# ELK4 = target: T9, ELK4 (Homo sapiens, UniProt P28324-2 1-405); conditions: protein: recombinant; tags: N-terminal GST; dsDNA, one strand shown
# T9 sequence: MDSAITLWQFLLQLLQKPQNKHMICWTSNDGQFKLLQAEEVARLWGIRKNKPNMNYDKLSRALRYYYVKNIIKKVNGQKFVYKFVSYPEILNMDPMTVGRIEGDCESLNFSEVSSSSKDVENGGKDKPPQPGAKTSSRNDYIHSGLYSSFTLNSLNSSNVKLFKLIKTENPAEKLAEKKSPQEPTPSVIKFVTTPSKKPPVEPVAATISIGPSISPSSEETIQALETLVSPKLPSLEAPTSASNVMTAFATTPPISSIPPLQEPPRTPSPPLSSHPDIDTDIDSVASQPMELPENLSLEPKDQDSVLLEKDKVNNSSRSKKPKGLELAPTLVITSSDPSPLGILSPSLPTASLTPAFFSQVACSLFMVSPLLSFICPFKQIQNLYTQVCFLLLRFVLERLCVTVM
# Summary of the method: as §1
# ETV2 = target: T10, ETV2 (Homo sapiens, UniProt O00321 1-342); conditions: protein: recombinant; tags: N-terminal GST; dsDNA, one strand shown
# T10 sequence: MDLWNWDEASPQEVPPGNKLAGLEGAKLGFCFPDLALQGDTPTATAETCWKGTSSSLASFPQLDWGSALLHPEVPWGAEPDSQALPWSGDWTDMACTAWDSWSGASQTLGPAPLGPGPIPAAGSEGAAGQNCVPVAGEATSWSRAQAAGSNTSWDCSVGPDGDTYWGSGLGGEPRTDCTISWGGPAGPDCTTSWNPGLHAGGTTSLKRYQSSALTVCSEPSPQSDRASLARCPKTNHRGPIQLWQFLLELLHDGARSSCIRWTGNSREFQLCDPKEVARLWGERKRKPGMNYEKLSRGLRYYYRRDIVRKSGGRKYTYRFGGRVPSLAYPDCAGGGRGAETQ
# Summary of the method: as §1
# ELF3 = target: T11, ELF3 (Homo sapiens, UniProt P78545 1-371); conditions: protein: recombinant; tags: N-terminal GST; dsDNA, one strand shown
# T11 sequence: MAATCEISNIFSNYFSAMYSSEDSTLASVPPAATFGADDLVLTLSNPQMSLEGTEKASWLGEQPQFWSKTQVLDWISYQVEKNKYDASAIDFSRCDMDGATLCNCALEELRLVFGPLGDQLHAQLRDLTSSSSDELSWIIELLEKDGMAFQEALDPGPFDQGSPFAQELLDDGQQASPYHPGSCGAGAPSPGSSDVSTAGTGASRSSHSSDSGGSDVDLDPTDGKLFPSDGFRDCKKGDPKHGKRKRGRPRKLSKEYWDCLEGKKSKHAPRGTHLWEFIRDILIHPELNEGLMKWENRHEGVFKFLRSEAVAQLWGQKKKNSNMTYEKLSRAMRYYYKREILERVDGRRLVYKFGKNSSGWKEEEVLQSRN
# Summary of the method: as §1
# CRX = CRX (Homo sapiens, UniProt O43186 1-299); conditions: protein: recombinant; tags: N-terminal GST; dsDNA, one strand shown
# Summary of the method: as §1
# ETV1 = ETV1 (Homo sapiens, UniProt P50549 1-477); conditions: protein: recombinant; tags: N-terminal GST; dsDNA, one strand shown
# Summary of the method: as §1
# Chain of ETV1 (P50549 whole entry): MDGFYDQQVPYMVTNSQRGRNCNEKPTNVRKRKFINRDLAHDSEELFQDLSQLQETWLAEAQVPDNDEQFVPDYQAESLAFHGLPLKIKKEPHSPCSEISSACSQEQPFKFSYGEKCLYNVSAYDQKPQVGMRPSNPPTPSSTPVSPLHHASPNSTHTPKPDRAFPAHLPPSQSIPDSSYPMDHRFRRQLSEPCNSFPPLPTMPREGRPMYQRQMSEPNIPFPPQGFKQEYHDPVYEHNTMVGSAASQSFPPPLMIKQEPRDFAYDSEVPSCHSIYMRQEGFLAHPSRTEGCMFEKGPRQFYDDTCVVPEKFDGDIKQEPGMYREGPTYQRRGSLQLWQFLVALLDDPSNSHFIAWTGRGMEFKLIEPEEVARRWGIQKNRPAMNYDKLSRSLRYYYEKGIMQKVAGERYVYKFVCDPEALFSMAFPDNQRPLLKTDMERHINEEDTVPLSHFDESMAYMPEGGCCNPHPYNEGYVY
# Chain of ELF1 (P32519 whole entry): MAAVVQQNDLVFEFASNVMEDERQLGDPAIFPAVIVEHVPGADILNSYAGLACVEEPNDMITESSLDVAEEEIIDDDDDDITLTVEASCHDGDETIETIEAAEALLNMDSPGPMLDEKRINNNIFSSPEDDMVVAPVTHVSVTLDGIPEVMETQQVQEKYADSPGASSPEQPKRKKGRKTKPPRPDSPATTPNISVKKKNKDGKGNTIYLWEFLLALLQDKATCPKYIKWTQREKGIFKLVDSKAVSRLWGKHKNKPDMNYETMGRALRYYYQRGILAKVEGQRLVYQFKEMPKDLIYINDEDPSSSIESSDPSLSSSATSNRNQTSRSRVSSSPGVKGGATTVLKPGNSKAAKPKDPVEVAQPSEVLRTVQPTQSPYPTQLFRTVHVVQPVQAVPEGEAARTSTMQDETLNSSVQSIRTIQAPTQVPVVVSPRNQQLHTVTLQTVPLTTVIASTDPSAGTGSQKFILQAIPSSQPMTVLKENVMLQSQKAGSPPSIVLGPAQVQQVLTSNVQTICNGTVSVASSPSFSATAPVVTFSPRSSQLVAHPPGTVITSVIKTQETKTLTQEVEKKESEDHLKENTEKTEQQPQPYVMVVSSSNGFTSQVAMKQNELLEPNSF
# Chain of HSF1 (Q00613 whole entry): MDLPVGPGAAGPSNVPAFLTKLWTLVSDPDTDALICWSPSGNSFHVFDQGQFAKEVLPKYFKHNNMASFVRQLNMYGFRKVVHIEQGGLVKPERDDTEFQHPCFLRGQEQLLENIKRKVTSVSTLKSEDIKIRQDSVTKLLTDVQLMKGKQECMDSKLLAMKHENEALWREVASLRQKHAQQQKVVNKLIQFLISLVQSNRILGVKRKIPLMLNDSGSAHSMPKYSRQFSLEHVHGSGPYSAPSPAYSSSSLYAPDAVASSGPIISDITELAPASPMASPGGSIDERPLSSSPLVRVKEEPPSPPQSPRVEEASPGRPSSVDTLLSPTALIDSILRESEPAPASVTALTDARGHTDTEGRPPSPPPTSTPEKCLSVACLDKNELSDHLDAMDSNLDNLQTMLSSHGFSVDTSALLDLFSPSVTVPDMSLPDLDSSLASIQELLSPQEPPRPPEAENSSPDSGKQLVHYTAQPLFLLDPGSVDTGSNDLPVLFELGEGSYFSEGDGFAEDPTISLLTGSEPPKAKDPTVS
# Chain of CRX (O43186 whole entry): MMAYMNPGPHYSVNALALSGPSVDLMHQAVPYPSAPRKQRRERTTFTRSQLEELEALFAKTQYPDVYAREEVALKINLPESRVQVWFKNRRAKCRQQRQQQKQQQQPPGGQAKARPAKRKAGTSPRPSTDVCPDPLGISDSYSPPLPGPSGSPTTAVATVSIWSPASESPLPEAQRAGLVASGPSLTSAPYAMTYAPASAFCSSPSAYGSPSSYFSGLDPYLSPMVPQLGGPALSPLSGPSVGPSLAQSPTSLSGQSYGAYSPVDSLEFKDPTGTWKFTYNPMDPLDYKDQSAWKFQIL
# Chain of SPIB (Q01892 whole entry): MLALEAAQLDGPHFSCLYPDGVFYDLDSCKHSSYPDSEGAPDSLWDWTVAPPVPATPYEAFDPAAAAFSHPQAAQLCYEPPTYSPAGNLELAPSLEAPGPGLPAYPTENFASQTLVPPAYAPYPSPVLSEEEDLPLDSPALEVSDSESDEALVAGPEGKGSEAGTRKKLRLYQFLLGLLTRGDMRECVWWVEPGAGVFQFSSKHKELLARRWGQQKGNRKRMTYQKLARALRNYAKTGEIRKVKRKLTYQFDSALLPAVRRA
# Chain of ELF4 (Q99607 whole entry): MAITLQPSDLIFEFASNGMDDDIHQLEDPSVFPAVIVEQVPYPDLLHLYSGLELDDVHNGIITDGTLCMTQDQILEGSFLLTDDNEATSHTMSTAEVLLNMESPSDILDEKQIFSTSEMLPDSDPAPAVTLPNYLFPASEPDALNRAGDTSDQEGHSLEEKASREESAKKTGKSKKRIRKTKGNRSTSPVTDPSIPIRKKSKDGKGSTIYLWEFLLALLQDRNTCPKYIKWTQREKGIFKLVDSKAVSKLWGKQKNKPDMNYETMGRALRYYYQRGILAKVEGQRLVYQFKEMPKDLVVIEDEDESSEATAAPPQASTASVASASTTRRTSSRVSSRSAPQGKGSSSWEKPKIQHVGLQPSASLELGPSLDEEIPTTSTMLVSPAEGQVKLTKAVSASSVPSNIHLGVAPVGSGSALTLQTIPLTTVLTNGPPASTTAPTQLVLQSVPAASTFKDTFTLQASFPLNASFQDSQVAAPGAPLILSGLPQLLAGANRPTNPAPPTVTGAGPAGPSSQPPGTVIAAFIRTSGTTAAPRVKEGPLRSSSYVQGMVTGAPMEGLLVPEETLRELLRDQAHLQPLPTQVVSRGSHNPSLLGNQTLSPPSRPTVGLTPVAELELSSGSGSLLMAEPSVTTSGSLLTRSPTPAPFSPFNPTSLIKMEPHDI
# Chain of ETV5 (P41161 whole entry): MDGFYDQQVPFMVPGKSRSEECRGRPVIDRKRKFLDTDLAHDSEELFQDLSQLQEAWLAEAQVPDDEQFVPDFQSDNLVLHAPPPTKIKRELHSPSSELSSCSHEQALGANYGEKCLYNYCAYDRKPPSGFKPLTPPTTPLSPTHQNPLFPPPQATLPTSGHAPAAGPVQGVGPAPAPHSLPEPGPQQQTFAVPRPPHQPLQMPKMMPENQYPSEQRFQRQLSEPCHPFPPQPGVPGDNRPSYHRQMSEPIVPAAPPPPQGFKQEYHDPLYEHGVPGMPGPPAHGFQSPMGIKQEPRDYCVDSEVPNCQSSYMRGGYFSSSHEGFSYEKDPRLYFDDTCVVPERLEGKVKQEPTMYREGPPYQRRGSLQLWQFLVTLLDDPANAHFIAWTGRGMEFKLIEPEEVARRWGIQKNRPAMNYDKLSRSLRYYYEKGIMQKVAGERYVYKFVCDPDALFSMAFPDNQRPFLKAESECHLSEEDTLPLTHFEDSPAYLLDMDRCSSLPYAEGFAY
sequence,measurement,setting,value
ACAATC,binding signal,FLI1,"1.08 fold enrichment (6-mer frequency, TF over GST control)"
same,binding signal,ELK1,"1.09 fold enrichment (6-mer frequency, TF over GST control)"
same,binding signal,GABPA,"1.19 fold enrichment (6-mer frequency, TF over GST control)"
same,binding signal,ERG,"1.16 fold enrichment (6-mer frequency, TF over GST control)"
same,binding signal,ELF1,"1.21 fold enrichment (6-mer frequency, TF over GST control)"
same,binding signal,EHF,"1.13 fold enrichment (6-mer frequency, TF over GST control)"
same,binding signal,SPI1,"1.12 fold enrichment (6-mer frequency, TF over GST control)"
same,binding signal,SPIB,"1.09 fold enrichment (6-mer frequency, TF over GST control)"
same,binding signal,ELK3,"1.13 fold enrichment (6-mer frequency, TF over GST control)"
same,binding signal,FEV,"1.11 fold enrichment (6-mer frequency, TF over GST control)"
same,binding signal,ETV5,"1.1 fold enrichment (6-mer frequency, TF over GST control)"
same,binding signal,HSF1,"1.43 fold enrichment (6-mer frequency, TF over GST control)"
same,binding signal,SPIC,"1.17 fold enrichment (6-mer frequency, TF over GST control)"
same,binding signal,ELF4,"1.11 fold enrichment (6-mer frequency, TF over GST control)"
same,binding signal,ELK4,"1.15 fold enrichment (6-mer frequency, TF over GST control)"
same,binding signal,ETV2,"1.18 fold enrichment (6-mer frequency, TF over GST control)"
same,binding signal,ELF3,"1.29 fold enrichment (6-mer frequency, TF over GST control)"
same,binding signal,CRX,"1.36 fold enrichment (6-mer frequency, TF over GST control)"
same,binding signal,ETV1,"1.16 fold enrichment (6-mer frequency, TF over GST control)"
